Screening data as filed in PubChem BioAssay.
This is a sample that favours compounds with a hit; in the whole collection about 0.45% have one here.
Menin MLL FP TR – displaces Texas Red mutant MLL peptide from human menin; Potency, µM (top dose mostly 61.6 µM), actives largely listed as inhibitors; actives 0.23% (n = 270,000); Menin + Texas Red MLL mutant peptide, fluorescence polarization; O00255; active = well fitted inhibition curve with a large enough effect in the polarisation, with a control signal flat, not every such curve was filed as active; inconclusive = small, poorly fitted or top-dose-only effect, or effect the other way, or a change in a side signal; inactive = no such curve, though single readings can be large or run the other way; the % refers to the polarisation
Menin-MLL FL inh – inhibitors of human menin-MLL interaction, wild-type MLL peptide; Fluorescence polarization, fluorescein-MLL peptide displacement from menin; FP activity change, % at 61.4 µM; 290,000 tested, under 10 active; active = well fitted curve in the direction sought with a large enough effect in the polarisation, not every such curve was filed as active; inconclusive = small, poorly fitted or top-dose-only effect, or effect the other way, or a change in a side signal; inactive = no such curve, though single readings can be large or run the other way; the % refers to the polarisation
CXXC DNA block – inhibitors of human MLL CXXC domain-DNA interaction; MLL-CXXC / FITC-HOXA9 DNA fluorescence polarization; Potency, µM (series often up to 115 µM), most hits filed as inhibitors; actives 0.037% (n = 290,000); Q03164; active = well fitted inhibition curve with a large enough effect in the polarisation, with a control signal flat, not every such curve was filed as active; inconclusive = small, poorly fitted or top-dose-only effect, or effect the other way, or a change in a side signal; inactive = no such curve, though single readings can be large or run the other way; the % refers to the polarisation
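Purified MLL-CXXC (added from a 7 uM solution) was preincubated 5 min at ambient with pinned compounds in 50 mM Tris-HCl pH 7.5, 50 mM NaCl, 1 mM DTT, 0.05% BSA. Fluorescein-labeled HOX-A9 DNA (50 nM solution) followed, 30 min, then polarization read.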
pAkt inh – blocks phosphorylation of Akt. Neuro2A IGF-stimulated pAkt S473 HTRF, 20 min; hits give low values. activity change, % for hits at 50 µM. actives 0.32% (n = 360,000). AID 651550; in the data active = activity change below about -80%; inconclusive = mostly about -51% to -80%
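Single-point screen (50 µM final compound) in Neuro2A cells stimulated 20 min with 6 nM IGF at 37 deg C. After lysis, Ser473-phosphorylated Akt read by HTRF (ex 330 nm, em 615/665 nm) as the 665/615 ratio.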
MBNL1-CUG inh – inhibitors of human MBNL1 binding to CUG repeat RNA; Q9NR56; TR-FRET MBNL1-His/biotin-(CUG)12 binding, 665/545 ratio; Potency, µM (doses to about 57.5 µM), usual class: inhibitors; actives 0.036% (n = 280,000); active = well fitted inhibition curve with a large enough effect in the signal ratio, with a control signal flat, not every such curve was filed as active; inconclusive = small, poorly fitted or top-dose-only effect, or effect the other way, or a change in a side signal; inactive = no such curve, though single readings can be large or run the other way; the % refers to the signal ratio
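MBNL1-His + Biotin-(CUG)12, cpd titration 92 nM–58 uM; Tb anti-His Ab 0.055 ng/ul, SA-XL665 5 nM (final); 60 min RT; ratiometric 665/545 nm, Ex 340 nm; normalized to buffer and full-complex controls.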
ASM inhibitor – blocks human secretory acid sphingomyelinase; actives 0.006% (n = 340,000); placental ASM, HMU-PC fluorogenic substrate, 60 min; AID 504937; Potency, µM (doses to about 57.5 µM), actives largely listed as inhibitors; P17405; active = well fitted inhibition curve with a large enough effect; inconclusive = small, poorly fitted or top-dose-only effect; inactive = no such curve, though single readings can be large or run the other way
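HMU-PC0 cleavage (9 uM final) by human placental ASM, 60 min at 37 °C following 10 min compound exposure at RT; stopped at pH 10, fluorescence Ex 386/Em 447 nm.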
Hits are given with their value; n = inactive; u = inconclusive; x = no result shown.

SMILES | Menin MLL FP TR | Menin-MLL FL inh | CXXC DNA block | pAkt inh | MBNL1-CUG inh | ASM inhibitor
Fc1ccc(-[n+]2nc(Nc3ccccc3)sc2-c2c3ccccc3cc3ccccc23)cc1 | u | n | u | n | u | n
COc1cc(NC(=O)C2CCCCN2)ccc1OCC(C)C (stereo not drawn) | n | n | n | n | n | n
O=C1CCCC2=C1Sc1ccc(Cl)cc1N2 | x | u | u | n | u | n
CSC1=C(C#N)C(CC(C)C)C2=C(CCCC2=O)N1 (stereo not drawn) | n | n | n | -117.6% | n | n
COc1cc(/C=N/NC(=O)c2ccncc2)ccc1OC(=O)c1ccc([N+](=O)[O-])cc1 | n | n | n | -107% | u | n
CCCCCCC1NC(C(=O)O)CS1 (stereo not drawn) | n | n | n | -113.4% | n | n
O=C1C2C3c4ccccc4C(c4ccccc43)C2C(=O)N1c1nc(-c2ccccc2)cs1 (stereo not drawn) | 11.2µM | n | n | n | n | n
Cc1ccc(OCCCC(=O)Nc2nncs2)cc1 | n | n | n | n | n | n
CC(=O)Nc1ccc(S(=O)(=O)Nc2ccc(Cc3ccncc3)cc2)cc1 | n | n | n | n | n | n
C(=C\c1ccccn1)/c1ccccn1 | 13µM | n | n | n | u | n
COCCN(C(=O)COC(=O)c1cccc2ccccc12)c1c(N)n(Cc2ccccc2)c(=O)[nH]c1=O | n | n | n | n | u | n
Cc1ccc(C(=O)CSc2nc3ccccc3c(=O)n2-c2ccccc2)s1 | n | n | n | -100% | n | n
CCOC(=O)C(CC)n1cnc2c(oc3ccccc32)c1=O (stereo not drawn) | n | n | n | -113% | n | n
CC1(C(=O)O)CC(C)(C(=O)O)CC(C)(C(=O)O)C1 (stereo not drawn) | n | n | n | -119% | n | n
O=C(CSc1nnnn1-c1ccc(C(=O)O)cc1)NC1CCCCC1 | n | n | n | n | n | n
O=C(N/N=C/c1ccco1)c1cc([N+](=O)[O-])cc([N+](=O)[O-])c1 | n | n | n | n | x | n
O=c1cc(-c2ccccc2)[nH]c2nc3ccccc3n12 | n | n | n | -107% | n | n
CCCCCCn1c(C)nc2c(c1=O)c1nc3ccccc3nc1n2/N=C/c1ccco1 | n | n | n | -108% | n | n
CN(C(=O)COC(=O)CNS(=O)(=O)/C=C/c1ccccc1)C1CCS(=O)(=O)C1 (stereo not drawn) | n | n | n | -123.1% | n | n
CN1CCN(S(=O)(=O)c2ccc(NC(=O)c3cccs3)cc2)CC1 | n | n | n | -102% | n | n
CCC(=O)NC(c1ccc([N+](=O)[O-])cc1)c1c(O)ccc2ccccc12 (stereo not drawn) | n | n | n | n | n | n
CC(C)COC(=S)Nc1ccccc1 | n | n | n | -108% | n | n
Cc1c(C#N)c2ncnc(N)c2n1-c1ccccc1 | n | n | n | -104% | n | n
N#CCCn1c(C2CCCCC2)nc2ccccc21 | n | n | n | -122% | n | n
Cc1cc(C)c(C#N)c(SCc2ccc(F)cc2)n1 | n | n | n | n | n | n
SMILES | Menin MLL FP TR | Menin-MLL FL inh | CXXC DNA block | pAkt inh | MBNL1-CUG inh | ASM inhibitor
CCCCc1c(O)nc(SCC(=O)N2CCOCC2)n(-c2ccccc2C)c1=O | n | n | n | -113% | n | n
O=C(CCC(=O)OCC(=O)c1ccc(-c2ccccc2)cc1)Nc1cccc(Cl)c1 | 25µM | n | n | n | n | n
O=c1[nH]c(=O)n(Cc2ccccc2)c2nc(-c3ccco3)cc(C(F)(F)F)c12 | n | u | n | -110% | n | n
NC(=O)c1ccc[n+](CC(=O)c2ccccc2)c1 | x | n | n | n | n | n
O=C(CCN1C(=O)/C(=C/c2cccs2)SC1=S)NC1=NCCS1 | n | n | n | n | u | n
CCN1CCN(c2nc(C)c3c(n2)CC(C)CC3=O)CC1 (stereo not drawn) | n | n | n | n | n | n
COc1ccc(-c2c(C(C)=O)c(C)nc3sc4c(c23)NC(c2ccccc2)NC4=O)cc1 (stereo not drawn) | u | n | n | -85% | n | n
O=C(Nc1ccc(Br)cc1)c1cccc(S(=O)(=O)Nc2cnc3ccccc3c2)c1 | u | n | n | n | u | u
O=C(NCCN1CCOCC1)c1ccc(F)cc1 | x | n | n | -101% | n | n
Cc1cccc(-n2ncc(C#N)c2N)c1 | n | n | n | n | n | n
ClC1(Cl)CC1Cn1c(C2CC2)nc2ccccc21 (stereo not drawn) | n | n | n | n | n | n
N#Cc1c(N)nc2c3c(sc(=N)c2c1N)NC(=O)CC3c1ccccc1 (stereo not drawn) | 22.4µM | n | n | n | u | n
CC1CC(=O)c2cnc(Nc3cccc(C(F)(F)F)c3)nc2C1 (stereo not drawn) | n | n | n | -104% | n | n
O=S(=O)(c1ccc(Cl)s1)N1CCN(C/C=C/c2ccccc2)CC1 | n | n | n | n | n | n
COCCNC(=O)CN(c1ccc(OC)c(OC)c1)S(=O)(=O)c1ccc(C)cc1 | x | n | n | -129% | n | n
CC1=C2C(CCS2(=O)=O)CC2(C1)C(=O)OC(C)(C)OC2=O (stereo not drawn) | n | n | n | -82% | n | n
COC(=O)c1ccc(NC(C(=O)OC)C(C)C)c([N+](=O)[O-])c1 (stereo not drawn) | n | n | n | n | u | n
O=C(CSc1nnc(CNC(=O)c2c(F)cccc2Cl)o1)NCc1ccc2c(c1)OCO2 | n | n | n | -107% | n | n
Nn1c(SCC(=O)NC2CCCc3ccccc32)nnc1-c1cccs1 (stereo not drawn) | n | n | n | -103% | n | n
CCOc1ccccc1NC(=O)N1C2CCCC1CC(NC(=O)C1CC1)C2 (stereo not drawn) | n | n | n | -88% | u | n
COc1ccc(N2CCN(c3cnc4ccccc4n3)CC2)cc1 | n | n | n | n | n | n
O=C(NCc1ccccc1)c1cc(S(=O)(=O)N2CCOCC2)ccc1F | n | n | n | -114% | n | n
N#Cc1ccccc1S(=O)(=O)N1CCN(CC(=O)NC(=O)NC2CCCCC2)CC1 | x | x | x | n | x | n
O=C(NCCCn1ccnc1)c1ccc(Br)c(S(=O)(=O)N2CCOCC2)c1 | n | n | n | n | n | n
COc1ccc(S(=O)(=O)NC2CCCCC2)cc1C | n | n | n | n | n | n
CCCCCCC(=O)Nc1nnc(CC)s1 | n | n | n | -123% | u | n
COC(=O)c1cc(NS(=O)(=O)c2ccc(N3CCOCC3)c([N+](=O)[O-])c2)cc(C(=O)OC)c1 | u | u | n | n | n | n
CSc1ncccc1C(=O)OCCCC(=O)c1ccc(F)cc1 | x | x | x | n | x | n
O=C(CSc1nc2ccccc2s1)N1c2ccccc2Sc2ccc(Cl)cc21 | 20µM | n | n | n | n | n
